# High-throughput results as filed in PubChem.
# This is a sample that favours compounds with a hit; in the whole collection about 12% have one here.
# Pf growth 48h: P. falciparum growth inhibition at 48 hours (one generation) | P. falciparum luciferase growth in erythrocytes, 48 h | Potency, µM (top dose mostly 28.7 µM), hits mostly inhibitors | 310,000 compounds, 5.9% hits | AID 504832
#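 Growth was read as firefly luciferase luminescence after a 48 h, 37 C, 5% CO2 exposure of compounds to reporter-bearing P. falciparum cultures (0.1% parasitemia, 2% hematocrit final) in Albumax-supplemented RPMI 1640.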
# Pf growth 96h: inhibits malaria parasite growth, 96 h | P. falciparum luciferase reporter growth, 96 h | Potency, µM (series often up to 28.7 µM), usual class: inhibitors | AID 504834 | 320,000 compounds, 6.9% hits
#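 Plates of compound plus infected erythrocytes (2% hematocrit, 0.05% parasitemia final) incubate 96 hours, 37 C, 5% CO2. Detection reagent added; reduced luminescence from the parasites' luciferase reporter flags inhibition.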
# Sm TGR block: S. mansoni TGR enzyme inhibition. Potency, µM (doses to about 114 µM), hits mostly inhibitors. purified TGR, DTNB reduction, TNB absorbance 405 nm. 360,000 compounds, 3% hits; also: nearly all actives have a fitted effect of over 60% in size
#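 Kinetic colorimetric format: TGR-catalysed, NADPH-driven DTNB reduction monitored via TNB absorbance. Enzyme dispensed at 20 nM; compound exposure 15 min at room temperature before reaction start.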
# SARS PLP yeast: inhibitors of SARS-CoV papain-like protease in yeast; S. cerevisiae expressing SARS-CoV PLpro, growth rescue; Potency, µM (series often up to 32.9 µM), most hits filed as activators; 330,000 compounds, 0.19% hits; calls by dose curve; also: nearly all actives have a fitted effect of over 55% in size
# A number is an active result; i = inactive; ? = inconclusive; nt = no result shown; [ ] = remark or other dose. Unless noted, calls follow the shape of the dose curve; as a rule, active = well fitted curve in the direction sought with a large enough effect; inconclusive = small, poorly fitted or top-dose-only effect, or another doubt; inactive = no such curve, though single readings can be large; an effect the other way counts as inactive or inconclusive.
SMILES,Pf growth 48h,Pf growth 96h,Sm TGR block,SARS PLP yeast
COc1ccc(-c2nc(C(=O)Nc3cccc(C(C)=O)c3)nn2-c2ccccc2Cl)cc1,nt,nt,i,nt
Cc1occc1C(=O)NCCc1ccc(Cl)cc1,nt,?,22.4µM,i
COc1ccc(NC(=O)N2CCCc3ccccc32)cc1,i,i,i,i
Cc1nc2scc(C)n2c(=O)c1S(=O)(=O)Nc1ccc(N2CCOCC2)c(Cl)c1,i,9.3µM,i,i
CC(=O)N1CC(O)CC1C(=O)O (stereo unspecified),i,i,nt,nt
Cc1nn(C(C)C(=O)N2CCc3ccccc32)c(C)c1[N+](=O)[O-] (stereo unspecified),?,5.22µM,i,?
CCOC(=O)C1CCCN(CC(=O)NC2=Nc3ccccc3N=C(C)C2c2ccccc2)C1 (stereo unspecified),10µM,?,i,i
CN(Cc1ccccc1)c1ccc2nnc(-c3ccccc3)n2n1,4.1µM,?,i,i
COc1ccccc1C1=NC(c2ccccc2)CN1c1ccccc1 (stereo unspecified),i[0.00184 µM],i,i,i
COC(=O)c1cc(-c2cc(OC)ccc2OC)nc2c1c(=O)n(C)c(=O)n2Cc1ccccc1,?,2.08µM,i,i
Cc1cc2c(c3oc(=O)c4ccccc4c13)CN(Cc1ccc(F)cc1)CO2,nt,nt,i,nt
Cc1ccc([N+](=O)[O-])cc1NC(=O)CNC1CCCCC1,11.7µM,i,i,i
CC1CCCCC1NC(=O)Cc1ccc(S(=O)(=O)N2CCOCC2)s1 (stereo unspecified),?,12µM,i,i
Cc1ccc2nc(N3CCN(C(=O)C4COc5ccccc5O4)CC3)sc2c1 (stereo unspecified),nt,nt,i,nt
O=C(COC(=O)c1ccccn1)c1ccc([N+](=O)[O-])cc1,?,i,i,i
O=C(NCc1ccccc1)C(c1ccc(F)cc1)N(C(=O)c1csnn1)C1CC1 (stereo unspecified),i,i,i,i
COc1ccc(N2CCN(C(=O)c3c(C)oc4ncnc(N5CCCCC5)c34)CC2)cc1,nt,nt,i,nt
Cc1nn(CC(=O)NCCCN2CC(C)CC(C)C2)c(=O)c2cccn12 (stereo unspecified),i,10.4µM,i,i
CC(C)=CCC/C(C)=C/Cc1c(O)ccc(C(=O)/C=C/c2ccc(O)cc2)c1O,?,8.3µM,i,i
S=c1[nH]nc(-c2ccccc2)n1Cc1ccccc1,i,0.415µM,i,?
CCC(=O)N1CCc2cc(S(=O)(=O)NCCN3CCC(C)CC3)ccc21,nt,1.7µM,i,i
COc1ccc([C@@H]2C[C@H]3CN(c4ccccc4)C(=O)[C@]34CCCN24)c(OC)c1OC,?,i,i,i
COc1cccc(NC(=O)c2nnn(Cc3ccc(OC)c(Br)c3)c2N)c1,nt,nt,i,nt
COc1cc(C(CCN2CCOCC2)c2c(OC)cc(OC)c3c(-c4ccccc4)cc(=O)oc23)cc(OC)c1OC (stereo unspecified),nt,nt,nt,i
COc1ccccc1-c1noc(-c2ccc(N3CCC(C)CC3)c([N+](=O)[O-])c2)n1,nt,nt,i,nt
SMILES,Pf growth 48h,Pf growth 96h,Sm TGR block,SARS PLP yeast
CCS(=O)(=O)N1CCC2(CC1)OC(=O)C(C)=C2C(=O)NCc1ccccc1C,nt,nt,i,nt
CN(Cc1ccccc1)S(=O)(=O)c1ccc2[nH]c(=O)ccc2c1,i,14.7µM,i,i
COc1ccc2c(c1)CCc1sc(NC(=O)c3ccc(Br)cc3)nc1-2,nt,nt,i,nt
COc1cc(/C=N/NC(=S)Nc2cccc(Cl)c2C)ccc1OCC(=O)N1CC(C)OC(C)C1 (stereo unspecified),9.28µM,?,i,i
CCN1C(=O)[C@H]2[C@@H](c3ccc(-c4ccc(F)cc4)c(OC)c3)N[C@@](C)(C(=O)OC)[C@H]2C1=O,?,?,15.8µM,i
COc1ccc(-c2csc3ncnc(N4CCN(c5ccccc5[N+](=O)[O-])CC4)c23)cc1,?,9.3µM,i,i
COCc1c(C(=O)Nc2cccc(S(=O)(=O)N3CCCCC3)c2)oc2ccccc12,nt,nt,nt,i
Cc1cccnc1NC(=O)CCc1nnc2ccc(N3CCC4(CC3)OCCO4)nn12,i,i,i,i
COc1cc(/C=N/NC(=S)NC(C)C)ccc1OCC(=O)Nc1c(C)cc(C)cc1C,11.7µM,13.1µM,i,i
Cc1ccc(NC(c2nnc(-c3ccccc3)o2)c2ccccc2F)c(Cl)c1 (stereo unspecified),nt,nt,i,nt
CCOc1ccc(CN2C(=O)c3ccccc3Sc3ccc(C(=O)NCc4ccco4)cc32)cc1,nt,nt,i,nt
CC(C)=CCC/C(C)=C/CC(C)(C)CNCCN1CCNCC1,4.7µM,4.7µM,i,i
O=C(O)c1ccc(N=Cc2c(O)[nH]c(=O)[nH]c2=O)cc1,i,i,i,i
COc1ccc(CNC(=O)C2(CC3CC(c4ccccc4)=NO3)CCN(C(=O)C3CCCC3)CC2)cc1 (stereo unspecified),?,5.22µM,i,i
